Assay outcomes (PubChem BioAssay)
Most compounds without a hit are left out; they make up all but 19% or so of the library.
DT40 TDP1 no CPT – qHTS for Inhibitors of human tyrosyl-DNA phosphodiesterase 1 (TDP1): qHTS in cells in absence of CPT. Potency, µM (titrated, usually from 46.2 µM), for the others: at the top dose activity change, negative = growth inhibition, hits mostly inhibitors. AID 686978, 2013. DT40 Tdp1-/- hTDP1 cells, no CPT, ATP luminescence, 48 h. actives 15% (n = 420,000); also: potency is read from the fitted curve at half-maximal effect; nearly all actives have a fitted effect of over 55% in size
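Growth kinetics read by CellTiter-Glo luminescence after ≥48 hr at 37 °C. Cells: DT40 Tdp1-/- stably carrying human TDP1, 400 per well, compound exposure in the absence of CPT (DMSO vehicle).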
DT40 TDP1 CPT – DT40-hTDP1 cell growth loss with CPT | chicken DT40 Tdp1-/-;hTDP1 cells + 20 nM CPT, ATP luminescence, 48 h | Potency, µM (doses to about 46.2 µM), without a hit: top-dose activity change, negative = growth inhibition, usual class: inhibitors | actives 12% (n = 420,000); also: potency is read from the fitted curve at half-maximal effect; nearly all actives have a fitted effect of over 55% in size
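Chicken DT40 Tdp1-/- cells complemented with human TDP1, 400 cells/well, exposed to compounds plus 20 nM camptothecin for at least 48 h at 37 C; viability read as ATP content by CellTiter-Glo luminescence.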
HT1080NT lethal – kills 2HG-producing HT-1080-NT fibrosarcoma cells; HT-1080-NT fibrosarcoma viability, CellTiter-Glo ATP luminescence, 48 h; Potency, µM (doses to about 46.1 µM), inactives show at the highest dose activity, negative = less viability, hits mostly cytotoxic; actives 1.6% (n = 360,000);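 also: NT is the 2HG producing partner of a matched IDH1 knockdown line; potency is read from the fitted curve at half-maximal effect; 0% = DMSO-treated cells and -100% = media-only wells without cells; nearly all actives have a fitted effect of over 55% in size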
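Luminescent CellTiter-Glo readout after 48 hours of compound exposure at 37 degrees C defined viability of HT-1080-NT cells. Activity was normalized to DMSO wells and cell-free media wells; concentration-response curves were fitted and assigned curve classes.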
IL1B secr inh – inflammasome signaling inhibition, IL-1 beta readout | THP-1 LPS/ATP IL-1B secretion, AlphaLISA, 16 h; hits give low values | actives 4.7% (n = 360,000) | activity change, % at 57.5 µM; in the data active = activity change below about -50%; inconclusive = mostly about -30% to -49%
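Secreted IL-1B measured by AlphaLISA bead assay after 16 h compound exposure of THP-1 cells; compounds (final up to 57.5 uM) added 1 h before LPS (250 ng/mL) and ATP (1.25 mM) stimulation; lower signal means less secretion.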
HT1080 IDH1KD tx – HT-1080 IDH1 knockdown cell toxicity (counter line); actives 2% (n = 360,000); HT-1080 IDH1 knockdown viability, ATP luminescence, 48 h; Potency, µM (top dose mostly 46.1 µM), for the others: at the top dose activity, negative = toxicity, hits mostly cytotoxic;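 also: potency is read from the fitted curve at half-maximal effect; 0% = DMSO wells and -100% = cell-free medium wells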
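Viability of IDH1-knockdown HT-1080 fibrosarcoma cells was assessed by CellTiter-Glo after 48 h at 37 °C with titrated compound; concentration-effect curves were classified by fit quality and response size.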
Active calls of the source: *; [ ] = dose if it differs, or a comment. Unless noted, calls follow the shape of the dose curve; as a rule, active = well fitted curve in the direction sought with a large enough effect; inconclusive = small, poorly fitted or top-dose-only effect, or another doubt; inactive = no such curve, though single readings can be large; an effect the other way counts as inactive or inconclusive. Unless noted, % is scaled to controls: 0 for no effect and ±100 for the full control effect.

Cc1cc(C)nc(N=Nc2c(O)n(Cc3ccc(Cl)cc3)c3ccccc23)n1 was read as DT40 TDP1 no CPT 18µM*, DT40 TDP1 CPT inconclusive, HT1080NT lethal -24%, IL1B secr inh 6 and HT1080 IDH1KD tx -26%.
For COc1ccc(-c2cc(C(F)(F)F)nc(SCCC(=O)N3CCCC3)n2)cc1 the results were DT40 TDP1 no CPT inconclusive, DT40 TDP1 CPT inconclusive, HT1080NT lethal 13%, IL1B secr inh -52* and HT1080 IDH1KD tx 4%.
`CC(/C=N/NC(=O)c1cc(C(C)(C)C)[nH]n1)=C\c1ccccc1` gave DT40 TDP1 no CPT 23µM*, DT40 TDP1 CPT inconclusive, HT1080NT lethal inconclusive, IL1B secr inh -22 and HT1080 IDH1KD tx inconclusive.
COCCN1C=C2C(=O)C(C)(OC(=O)C3CCCC3)C(=O)C(c3ccccc3)=C2C=C1CCCC(=O)OC (stereo not given) was read as DT40 TDP1 no CPT 1%, DT40 TDP1 CPT inconclusive, HT1080NT lethal 0%, IL1B secr inh -2 and HT1080 IDH1KD tx -5%.
O=C(CSc1nnc(N2CCCC2)n1-c1ccccc1Cl)N1CCN(c2ccccn2)CC1 was read as DT40 TDP1 no CPT inconclusive, DT40 TDP1 CPT inconclusive, HT1080NT lethal 7%[9.24 µM], IL1B secr inh -14 and HT1080 IDH1KD tx 1%.
For O=C(Nc1ccccc1N1CCCCC1)c1ccc(F)cc1 the results were DT40 TDP1 no CPT inconclusive, DT40 TDP1 CPT inconclusive, HT1080NT lethal 0%, IL1B secr inh 23 and HT1080 IDH1KD tx -5%.
For CCOC(=O)OCC/C(SC(=O)OCC)=C(\C)N(C=O)Cc1cnc(C)nc1N the results were DT40 TDP1 no CPT -1% and DT40 TDP1 CPT 3%.
`C=CCNC(=O)[C@H]1N2C(=O)c3ccccc3C2SC1(C)C` (stereo not given in full) gave DT40 TDP1 no CPT 13%, DT40 TDP1 CPT 13%, HT1080NT lethal 7%, IL1B secr inh 3 and HT1080 IDH1KD tx -4%.
Cc1cccc(NCCC(=O)c2ccc([N+](=O)[O-])cc2)c1C was read as DT40 TDP1 no CPT inconclusive, DT40 TDP1 CPT 4.6µM*, HT1080NT lethal -10%, IL1B secr inh 5 and HT1080 IDH1KD tx -7%.
Screening O=C(c1ccc(COc2ccccc2Cl)o1)N1N=C(C(F)F)CC1(O)C(F)F (stereo not given) returned DT40 TDP1 no CPT 16µM*, DT40 TDP1 CPT 23µM*, HT1080NT lethal inconclusive, IL1B secr inh inconclusive and HT1080 IDH1KD tx inconclusive.
`CCCCn1cnc2c(SCc3ccccc3)nc(N)nc21` gave DT40 TDP1 no CPT inconclusive, DT40 TDP1 CPT inconclusive, HT1080NT lethal -1%, IL1B secr inh -50* and HT1080 IDH1KD tx -6%.
For CCOc1ccc(NC(=O)Cn2nnc(C(=O)OC)c2C(=O)OC)cc1 the results were DT40 TDP1 no CPT -6% and DT40 TDP1 CPT 12%.
Cc1ccc(S(=O)(=O)N2CCCN(S(=O)(=O)c3ccc(C)c(C)c3)CC2)cc1C was read as DT40 TDP1 no CPT 18µM*, DT40 TDP1 CPT 23µM*, HT1080NT lethal 9%, IL1B secr inh 0 and HT1080 IDH1KD tx 9%.
`Cc1cccc(OCc2nc(CC(=O)Nc3ccc(C)c(C)c3)cs2)c1` gave DT40 TDP1 no CPT 18µM* and DT40 TDP1 CPT inconclusive.
For O=C(/C=C/c1cccc([N+](=O)[O-])c1)NC(=S)Nc1cccc(NC(=O)c2ccccc2Cl)c1 the results were DT40 TDP1 no CPT 13µM*, DT40 TDP1 CPT 15µM*, HT1080NT lethal inconclusive, IL1B secr inh inconclusive and HT1080 IDH1KD tx inconclusive.
For CC1C(=O)N(Cc2cn(CCC3OCCO3)nn2)CCS(=O)(=O)N1Cc1ccc(-c2ccc(F)nc2)cc1 (stereo not given) the results were DT40 TDP1 no CPT inconclusive, DT40 TDP1 CPT -24%, HT1080NT lethal 4%, IL1B secr inh -18 and HT1080 IDH1KD tx 4%.
Screening CCOC(=O)[C@]12CCCC=C1N(CCc1ccc(OC)c(OC)c1)C(=O)[C@H](CC(=O)N1CCSCC1)C2 returned DT40 TDP1 no CPT inconclusive, DT40 TDP1 CPT 16µM*, HT1080NT lethal 14%, IL1B secr inh -10 and HT1080 IDH1KD tx 21%.
`N/C(=N\c1nc2ccccc2o1)NC(=O)c1ccccc1F` gave DT40 TDP1 no CPT inconclusive, DT40 TDP1 CPT -1%, HT1080NT lethal 8%, IL1B secr inh 6 and HT1080 IDH1KD tx 8%.
COc1cc2c(cc1OC)C1(Nc3c-2c(Cc2ccccc2)nn3-c2ccccc2)C(=O)Nc2ccccc21 (stereo not given) was read as DT40 TDP1 no CPT 23µM*, DT40 TDP1 CPT inconclusive, HT1080NT lethal inconclusive, IL1B secr inh -18 and HT1080 IDH1KD tx inconclusive.
Screening COc1cccc(CNC(=O)Nc2cn(CC(C)C)c(=O)c3ccccc23)c1 returned DT40 TDP1 no CPT inconclusive and DT40 TDP1 CPT -24%.
For CN(C)/C=C(\C#N)c1nc2ccccc2[nH]1 the results were DT40 TDP1 no CPT inconclusive, DT40 TDP1 CPT -2%, HT1080NT lethal 5%, IL1B secr inh -11 and HT1080 IDH1KD tx -12%.
Screening COc1cc(NC(=O)Cc2cccs2)c(C(=O)O)cc1OC returned DT40 TDP1 no CPT -7%, DT40 TDP1 CPT -1%, HT1080NT lethal 13%, IL1B secr inh -13 and HT1080 IDH1KD tx 9%.
For COc1ccc(NC2CCCN(C(=O)COc3ccc(Cl)cc3C)C2)cc1OC (stereo not given) the results were DT40 TDP1 no CPT 26µM*, DT40 TDP1 CPT 23µM*, HT1080NT lethal -4%, IL1B secr inh inactive and HT1080 IDH1KD tx -2%.
Screening O=C(OCCN1C(=O)CCC1=O)c1ccc(S(=O)(=O)N2CCCCC2)cc1 returned DT40 TDP1 no CPT -8%, DT40 TDP1 CPT -14%, HT1080NT lethal 0%, IL1B secr inh 22 and HT1080 IDH1KD tx 1%.
For CC(=O)c1sc2c(c1OC(=O)c1ccc(Cl)cc1)c(=O)n(-c1ccccc1)c(=S)n2-c1ccccc1 the results were DT40 TDP1 no CPT inconclusive, DT40 TDP1 CPT inconclusive, HT1080NT lethal -19%, IL1B secr inh 6 and HT1080 IDH1KD tx inconclusive.
Screening CCOc1nc(C#N)nc(N(c2ccccc2)c2ccccc2)n1 returned DT40 TDP1 no CPT -7% and DT40 TDP1 CPT 1%.
`COCCn1c(-c2ccc(OC(F)(F)C(F)C(F)(F)F)cc2)nc2c1c(=O)[nH]c(=O)n2CC(C)C` (stereo not given) gave DT40 TDP1 no CPT inconclusive, DT40 TDP1 CPT 21µM*, HT1080NT lethal 0%, IL1B secr inh -3 and HT1080 IDH1KD tx -2%.
COC(=O)Nc1ccc(OCc2ccccc2)cc1 was read as DT40 TDP1 no CPT -13%, DT40 TDP1 CPT -27%, HT1080NT lethal -10%, IL1B secr inh -3 and HT1080 IDH1KD tx -6%.
`Cc1ccc(-c2cc(C(=O)N(C)CC(=O)Nc3ccccc3Br)c3ccccc3n2)o1` gave DT40 TDP1 no CPT inconclusive, DT40 TDP1 CPT 16µM*, HT1080NT lethal -3%, IL1B secr inh inconclusive and HT1080 IDH1KD tx 0%.
